ChEMBL document CHEMBL1961873, “Compounds: GSK PKIS; Assays: Nanosyn kinase panel” (2012)

Legend:
[1] = biological target: T1, Serine/threonine-protein kinase Nek9 (Homo sapiens) (UniProt Q8TD19); conditions: at 1 µM;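 also: each value is a mean percent inhibition of NEK9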
T1 sequence (whole entry): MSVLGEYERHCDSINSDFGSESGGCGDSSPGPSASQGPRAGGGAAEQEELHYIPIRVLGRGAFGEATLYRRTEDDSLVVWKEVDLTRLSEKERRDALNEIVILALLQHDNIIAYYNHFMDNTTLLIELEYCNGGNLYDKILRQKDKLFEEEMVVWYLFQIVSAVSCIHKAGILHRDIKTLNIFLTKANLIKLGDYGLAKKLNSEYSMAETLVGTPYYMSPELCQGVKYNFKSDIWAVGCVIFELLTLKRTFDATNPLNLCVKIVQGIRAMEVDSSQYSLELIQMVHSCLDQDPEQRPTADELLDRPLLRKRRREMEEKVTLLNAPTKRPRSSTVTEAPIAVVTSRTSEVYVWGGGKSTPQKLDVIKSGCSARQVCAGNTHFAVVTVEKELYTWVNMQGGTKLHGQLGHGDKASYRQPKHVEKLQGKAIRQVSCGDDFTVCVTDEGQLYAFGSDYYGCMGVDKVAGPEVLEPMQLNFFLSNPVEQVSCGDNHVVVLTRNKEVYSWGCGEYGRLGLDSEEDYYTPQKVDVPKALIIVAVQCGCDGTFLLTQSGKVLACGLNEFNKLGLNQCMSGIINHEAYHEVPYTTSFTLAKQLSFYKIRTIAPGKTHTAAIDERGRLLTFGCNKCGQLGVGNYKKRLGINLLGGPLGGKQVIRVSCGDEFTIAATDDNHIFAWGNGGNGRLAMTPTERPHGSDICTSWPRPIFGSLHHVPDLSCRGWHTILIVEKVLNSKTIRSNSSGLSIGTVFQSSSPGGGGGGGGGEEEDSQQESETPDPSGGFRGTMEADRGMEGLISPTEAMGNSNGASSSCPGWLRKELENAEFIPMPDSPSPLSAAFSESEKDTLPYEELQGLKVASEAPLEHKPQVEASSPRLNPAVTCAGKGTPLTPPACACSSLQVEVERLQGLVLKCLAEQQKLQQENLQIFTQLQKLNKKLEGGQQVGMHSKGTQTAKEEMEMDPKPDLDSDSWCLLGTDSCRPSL

[2] = biological target: Serine/threonine-protein kinase PLK1 (Homo sapiens) (UniProt P53350); conditions: at 0.1 µM
[3] = biological target: Serine/threonine-protein kinase PLK1 (Homo sapiens) (UniProt P53350); conditions: at 1 µM
[4] = biological target: T2, Dual specificity protein kinase TTK (Homo sapiens) (UniProt P33981); conditions: at 0.1 µM
T2 sequence (whole entry): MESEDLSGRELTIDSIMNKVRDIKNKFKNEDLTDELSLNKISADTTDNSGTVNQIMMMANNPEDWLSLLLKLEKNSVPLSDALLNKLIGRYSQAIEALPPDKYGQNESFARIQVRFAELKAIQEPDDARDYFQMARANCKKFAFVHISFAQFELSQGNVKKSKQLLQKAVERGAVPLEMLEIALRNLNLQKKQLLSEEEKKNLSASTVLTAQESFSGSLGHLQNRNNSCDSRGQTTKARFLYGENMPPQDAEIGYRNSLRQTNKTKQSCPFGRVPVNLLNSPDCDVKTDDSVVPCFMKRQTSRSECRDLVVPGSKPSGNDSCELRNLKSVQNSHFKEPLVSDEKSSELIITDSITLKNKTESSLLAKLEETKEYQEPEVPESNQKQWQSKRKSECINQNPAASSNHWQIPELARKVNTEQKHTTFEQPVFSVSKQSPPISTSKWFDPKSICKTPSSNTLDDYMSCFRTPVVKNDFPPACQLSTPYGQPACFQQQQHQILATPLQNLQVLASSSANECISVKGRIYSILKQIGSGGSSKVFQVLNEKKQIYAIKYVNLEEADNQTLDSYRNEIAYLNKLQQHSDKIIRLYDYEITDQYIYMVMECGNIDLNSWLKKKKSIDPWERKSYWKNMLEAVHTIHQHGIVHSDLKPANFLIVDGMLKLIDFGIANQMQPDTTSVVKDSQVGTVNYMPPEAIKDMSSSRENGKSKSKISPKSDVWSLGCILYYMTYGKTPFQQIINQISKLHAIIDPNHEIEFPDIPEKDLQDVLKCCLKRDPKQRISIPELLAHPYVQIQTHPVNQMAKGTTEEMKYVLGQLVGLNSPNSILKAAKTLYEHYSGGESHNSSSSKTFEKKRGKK

[5] = tested on: T3, Receptor-type tyrosine-protein kinase FLT3 (Homo sapiens), P36888 [D835Y]; conditions: at 1 µM
T3 sequence (whole entry): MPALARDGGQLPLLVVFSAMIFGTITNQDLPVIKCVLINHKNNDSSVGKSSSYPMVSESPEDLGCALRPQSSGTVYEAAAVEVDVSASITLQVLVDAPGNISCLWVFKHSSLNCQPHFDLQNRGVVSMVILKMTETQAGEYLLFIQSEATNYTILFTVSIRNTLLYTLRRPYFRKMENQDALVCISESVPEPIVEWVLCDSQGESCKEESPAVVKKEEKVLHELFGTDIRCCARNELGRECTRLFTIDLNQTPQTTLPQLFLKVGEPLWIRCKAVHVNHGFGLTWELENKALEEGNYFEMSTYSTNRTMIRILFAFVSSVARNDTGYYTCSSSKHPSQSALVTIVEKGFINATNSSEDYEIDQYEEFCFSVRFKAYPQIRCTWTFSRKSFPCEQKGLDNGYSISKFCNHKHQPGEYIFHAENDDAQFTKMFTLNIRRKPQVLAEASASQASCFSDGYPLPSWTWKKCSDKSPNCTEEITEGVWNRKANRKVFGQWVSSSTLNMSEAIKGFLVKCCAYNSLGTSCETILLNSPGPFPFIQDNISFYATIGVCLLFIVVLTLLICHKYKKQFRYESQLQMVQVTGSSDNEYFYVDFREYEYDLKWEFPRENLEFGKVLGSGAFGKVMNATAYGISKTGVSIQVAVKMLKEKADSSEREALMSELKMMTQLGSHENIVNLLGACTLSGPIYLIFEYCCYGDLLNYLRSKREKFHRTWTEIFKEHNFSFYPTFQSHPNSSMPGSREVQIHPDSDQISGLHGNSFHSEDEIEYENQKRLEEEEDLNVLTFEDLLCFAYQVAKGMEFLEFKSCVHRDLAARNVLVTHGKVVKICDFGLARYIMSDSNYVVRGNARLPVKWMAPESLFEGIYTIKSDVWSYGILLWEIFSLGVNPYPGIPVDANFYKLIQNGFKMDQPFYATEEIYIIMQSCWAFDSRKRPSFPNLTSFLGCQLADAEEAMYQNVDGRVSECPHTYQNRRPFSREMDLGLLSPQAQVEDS

[6] = biological target: Vascular endothelial growth factor receptor 3 (Homo sapiens) (UniProt P35916); conditions: at 0.1 µM
[7] = biological target: Vascular endothelial growth factor receptor 3 (Homo sapiens) (UniProt P35916); conditions: at 1 µM
[8] = biological target: Macrophage colony-stimulating factor 1 receptor (Homo sapiens) (UniProt P07333); conditions: at 0.1 µM
[9] = biological target: Macrophage colony-stimulating factor 1 receptor (Homo sapiens) (UniProt P07333); conditions: at 1 µM
[10] = biological target: Tyrosine-protein kinase Fyn (Homo sapiens) (UniProt P06241); conditions: at 0.1 µM
[11] = biological target: Tyrosine-protein kinase Fyn (Homo sapiens) (UniProt P06241); conditions: at 1 µM
[12] = biological target: Tyrosine-protein kinase HCK (Homo sapiens) (UniProt P08631); conditions: at 0.1 µM
[13] = biological target: Tyrosine-protein kinase HCK (Homo sapiens) (UniProt P08631); conditions: at 1 µM
[14] = biological target: Insulin-like growth factor 1 receptor (Homo sapiens) (UniProt P08069); conditions: at 0.1 µM
[15] = biological target: Insulin-like growth factor 1 receptor (Homo sapiens) (UniProt P08069); conditions: at 1 µM
[16] = biological target: Insulin receptor (Homo sapiens) (UniProt P06213); conditions: at 0.1 µM
[17] = biological target: Insulin receptor (Homo sapiens) (UniProt P06213); conditions: at 1 µM
[18] = biological target: Insulin receptor-related protein (Homo sapiens) (UniProt P14616); conditions: at 0.1 µM
[19] = biological target: Insulin receptor-related protein (Homo sapiens) (UniProt P14616); conditions: at 1 µM
[20] = biological target: T4, Tyrosine-protein kinase ITK/TSK (Homo sapiens) (UniProt Q08881); conditions: at 0.1 µM;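 also: mean percent inhibition of ITK from the GSK PKIS screen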
T4 sequence (whole entry): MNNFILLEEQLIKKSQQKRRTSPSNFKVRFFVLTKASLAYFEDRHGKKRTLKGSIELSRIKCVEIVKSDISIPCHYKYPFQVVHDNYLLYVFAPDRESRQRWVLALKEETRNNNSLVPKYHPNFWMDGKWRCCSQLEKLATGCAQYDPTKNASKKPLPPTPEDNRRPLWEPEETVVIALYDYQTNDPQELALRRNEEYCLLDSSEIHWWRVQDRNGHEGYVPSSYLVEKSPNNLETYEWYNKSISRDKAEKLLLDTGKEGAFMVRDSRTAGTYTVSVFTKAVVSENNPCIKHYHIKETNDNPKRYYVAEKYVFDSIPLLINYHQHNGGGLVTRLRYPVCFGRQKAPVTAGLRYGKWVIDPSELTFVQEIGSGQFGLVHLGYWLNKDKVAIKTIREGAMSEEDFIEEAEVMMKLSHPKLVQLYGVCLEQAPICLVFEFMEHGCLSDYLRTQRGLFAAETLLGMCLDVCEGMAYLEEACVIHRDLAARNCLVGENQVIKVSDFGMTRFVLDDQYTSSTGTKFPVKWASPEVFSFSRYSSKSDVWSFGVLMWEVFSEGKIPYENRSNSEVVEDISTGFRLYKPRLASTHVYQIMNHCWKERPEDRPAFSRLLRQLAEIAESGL

Chain of Macrophage colony-stimulating factor 1 receptor (Homo sapiens) (P07333 whole entry): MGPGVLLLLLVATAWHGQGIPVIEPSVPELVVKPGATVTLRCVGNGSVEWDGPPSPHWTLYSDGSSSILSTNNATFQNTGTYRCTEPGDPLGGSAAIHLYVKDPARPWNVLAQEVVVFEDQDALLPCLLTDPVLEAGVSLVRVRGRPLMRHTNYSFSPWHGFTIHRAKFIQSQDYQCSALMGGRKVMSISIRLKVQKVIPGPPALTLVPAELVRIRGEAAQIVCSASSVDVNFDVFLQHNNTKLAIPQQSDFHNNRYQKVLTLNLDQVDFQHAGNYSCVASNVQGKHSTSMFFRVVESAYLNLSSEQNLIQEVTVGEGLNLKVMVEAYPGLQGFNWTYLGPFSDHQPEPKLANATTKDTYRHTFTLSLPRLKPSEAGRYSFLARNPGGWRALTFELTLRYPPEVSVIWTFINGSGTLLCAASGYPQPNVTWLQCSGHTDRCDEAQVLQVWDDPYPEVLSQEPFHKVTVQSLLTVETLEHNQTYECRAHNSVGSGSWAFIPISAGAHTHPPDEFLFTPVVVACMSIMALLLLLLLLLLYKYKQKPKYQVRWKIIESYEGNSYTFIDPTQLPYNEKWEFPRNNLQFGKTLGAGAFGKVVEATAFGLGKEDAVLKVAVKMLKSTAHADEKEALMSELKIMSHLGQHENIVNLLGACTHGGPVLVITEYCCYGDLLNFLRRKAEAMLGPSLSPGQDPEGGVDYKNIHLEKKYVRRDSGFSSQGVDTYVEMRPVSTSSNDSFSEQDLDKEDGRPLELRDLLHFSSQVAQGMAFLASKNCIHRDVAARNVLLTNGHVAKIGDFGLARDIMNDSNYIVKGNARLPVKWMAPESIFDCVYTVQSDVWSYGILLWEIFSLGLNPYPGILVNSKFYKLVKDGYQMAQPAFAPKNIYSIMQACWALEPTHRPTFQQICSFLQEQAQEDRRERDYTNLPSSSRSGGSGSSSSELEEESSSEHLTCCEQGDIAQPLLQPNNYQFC
Chain of Tyrosine-protein kinase HCK (Homo sapiens) (P08631 2-526 limits assumed): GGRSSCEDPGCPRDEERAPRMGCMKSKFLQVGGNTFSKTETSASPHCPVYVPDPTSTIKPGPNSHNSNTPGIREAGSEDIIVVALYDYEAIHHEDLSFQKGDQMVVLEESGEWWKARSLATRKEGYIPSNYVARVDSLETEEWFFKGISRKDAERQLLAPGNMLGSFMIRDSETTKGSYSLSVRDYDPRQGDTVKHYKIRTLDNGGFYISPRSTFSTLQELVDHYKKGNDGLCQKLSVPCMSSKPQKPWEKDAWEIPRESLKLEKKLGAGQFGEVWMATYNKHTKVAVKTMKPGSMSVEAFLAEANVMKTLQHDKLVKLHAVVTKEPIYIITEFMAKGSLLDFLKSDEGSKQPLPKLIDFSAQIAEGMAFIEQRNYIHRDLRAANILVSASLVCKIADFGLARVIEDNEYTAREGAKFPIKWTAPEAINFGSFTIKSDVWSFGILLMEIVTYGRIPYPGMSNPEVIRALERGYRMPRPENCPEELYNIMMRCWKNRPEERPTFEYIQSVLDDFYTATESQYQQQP
Chain of Insulin receptor (Homo sapiens) (P06213 28-758 limits assumed): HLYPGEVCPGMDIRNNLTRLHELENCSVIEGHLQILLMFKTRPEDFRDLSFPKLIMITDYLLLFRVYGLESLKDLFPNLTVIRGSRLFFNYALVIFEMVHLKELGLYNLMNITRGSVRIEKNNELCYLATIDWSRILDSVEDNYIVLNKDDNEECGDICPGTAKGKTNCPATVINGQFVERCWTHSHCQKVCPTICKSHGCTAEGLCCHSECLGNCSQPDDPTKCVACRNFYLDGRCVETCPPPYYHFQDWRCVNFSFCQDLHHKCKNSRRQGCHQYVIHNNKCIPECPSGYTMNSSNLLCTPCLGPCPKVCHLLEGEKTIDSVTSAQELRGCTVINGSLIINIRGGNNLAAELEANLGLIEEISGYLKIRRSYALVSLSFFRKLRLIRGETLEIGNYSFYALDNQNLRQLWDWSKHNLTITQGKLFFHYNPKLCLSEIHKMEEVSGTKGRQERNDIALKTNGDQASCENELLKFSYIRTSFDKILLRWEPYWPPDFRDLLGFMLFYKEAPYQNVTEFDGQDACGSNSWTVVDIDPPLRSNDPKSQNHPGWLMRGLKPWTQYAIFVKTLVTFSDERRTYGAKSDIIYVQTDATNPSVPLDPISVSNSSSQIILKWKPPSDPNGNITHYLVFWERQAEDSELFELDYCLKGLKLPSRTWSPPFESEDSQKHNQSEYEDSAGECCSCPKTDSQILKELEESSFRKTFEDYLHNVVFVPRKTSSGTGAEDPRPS
Chain of Insulin receptor (Homo sapiens) (P06213 763-1382 limits assumed): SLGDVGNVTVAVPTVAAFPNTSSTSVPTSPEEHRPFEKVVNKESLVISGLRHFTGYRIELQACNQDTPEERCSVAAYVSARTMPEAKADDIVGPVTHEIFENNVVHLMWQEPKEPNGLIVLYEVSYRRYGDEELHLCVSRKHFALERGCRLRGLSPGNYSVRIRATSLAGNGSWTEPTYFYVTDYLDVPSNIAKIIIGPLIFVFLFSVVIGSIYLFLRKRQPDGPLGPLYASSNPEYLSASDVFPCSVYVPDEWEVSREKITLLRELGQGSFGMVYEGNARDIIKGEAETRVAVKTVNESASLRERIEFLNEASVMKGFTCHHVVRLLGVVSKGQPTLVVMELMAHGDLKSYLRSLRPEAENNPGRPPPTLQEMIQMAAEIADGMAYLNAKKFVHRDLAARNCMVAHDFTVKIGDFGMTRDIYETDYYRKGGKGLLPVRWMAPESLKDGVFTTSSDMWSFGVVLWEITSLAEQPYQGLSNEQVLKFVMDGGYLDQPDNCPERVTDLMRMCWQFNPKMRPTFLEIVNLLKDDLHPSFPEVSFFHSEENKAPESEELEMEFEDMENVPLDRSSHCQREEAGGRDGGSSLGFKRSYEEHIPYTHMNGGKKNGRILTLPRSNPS
Chain of Insulin-like growth factor 1 receptor (Homo sapiens) (P08069 31-736 limits assumed): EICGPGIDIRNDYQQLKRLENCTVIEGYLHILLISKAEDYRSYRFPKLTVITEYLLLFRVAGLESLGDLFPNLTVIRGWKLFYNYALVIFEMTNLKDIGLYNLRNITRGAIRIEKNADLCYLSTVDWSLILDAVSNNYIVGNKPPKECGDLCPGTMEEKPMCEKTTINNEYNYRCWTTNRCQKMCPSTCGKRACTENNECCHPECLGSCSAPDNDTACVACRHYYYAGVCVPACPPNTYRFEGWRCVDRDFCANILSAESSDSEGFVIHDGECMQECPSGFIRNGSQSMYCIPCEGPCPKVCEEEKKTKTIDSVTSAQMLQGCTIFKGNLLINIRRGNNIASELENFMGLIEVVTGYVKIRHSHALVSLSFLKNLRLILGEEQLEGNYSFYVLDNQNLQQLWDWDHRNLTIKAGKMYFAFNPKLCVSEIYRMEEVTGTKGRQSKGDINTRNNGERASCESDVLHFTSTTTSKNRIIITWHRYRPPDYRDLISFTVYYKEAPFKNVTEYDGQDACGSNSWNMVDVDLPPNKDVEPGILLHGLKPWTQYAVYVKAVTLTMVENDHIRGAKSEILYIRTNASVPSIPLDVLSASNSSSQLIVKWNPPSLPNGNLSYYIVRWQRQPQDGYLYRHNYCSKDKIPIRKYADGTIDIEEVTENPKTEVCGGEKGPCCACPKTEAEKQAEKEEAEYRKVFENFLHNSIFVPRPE
Chain of Insulin-like growth factor 1 receptor (Homo sapiens) (P08069 741-1367 limits assumed): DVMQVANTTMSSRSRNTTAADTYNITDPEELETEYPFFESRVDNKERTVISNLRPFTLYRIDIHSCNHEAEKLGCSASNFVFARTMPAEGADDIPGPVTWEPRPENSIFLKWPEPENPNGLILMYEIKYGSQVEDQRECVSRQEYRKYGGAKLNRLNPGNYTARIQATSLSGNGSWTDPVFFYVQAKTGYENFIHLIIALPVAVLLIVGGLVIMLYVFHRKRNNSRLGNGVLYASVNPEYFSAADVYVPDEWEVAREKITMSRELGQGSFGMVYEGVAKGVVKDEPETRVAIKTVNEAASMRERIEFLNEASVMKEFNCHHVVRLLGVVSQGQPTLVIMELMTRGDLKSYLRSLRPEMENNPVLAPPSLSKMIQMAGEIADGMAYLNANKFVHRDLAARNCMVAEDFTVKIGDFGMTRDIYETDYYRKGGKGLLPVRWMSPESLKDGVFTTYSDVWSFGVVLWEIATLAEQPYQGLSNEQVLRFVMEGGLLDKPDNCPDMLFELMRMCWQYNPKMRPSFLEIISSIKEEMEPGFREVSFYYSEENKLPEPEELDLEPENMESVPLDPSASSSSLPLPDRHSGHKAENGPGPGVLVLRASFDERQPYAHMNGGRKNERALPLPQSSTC
Chain of Serine/threonine-protein kinase PLK1 (Homo sapiens) (P53350 whole entry): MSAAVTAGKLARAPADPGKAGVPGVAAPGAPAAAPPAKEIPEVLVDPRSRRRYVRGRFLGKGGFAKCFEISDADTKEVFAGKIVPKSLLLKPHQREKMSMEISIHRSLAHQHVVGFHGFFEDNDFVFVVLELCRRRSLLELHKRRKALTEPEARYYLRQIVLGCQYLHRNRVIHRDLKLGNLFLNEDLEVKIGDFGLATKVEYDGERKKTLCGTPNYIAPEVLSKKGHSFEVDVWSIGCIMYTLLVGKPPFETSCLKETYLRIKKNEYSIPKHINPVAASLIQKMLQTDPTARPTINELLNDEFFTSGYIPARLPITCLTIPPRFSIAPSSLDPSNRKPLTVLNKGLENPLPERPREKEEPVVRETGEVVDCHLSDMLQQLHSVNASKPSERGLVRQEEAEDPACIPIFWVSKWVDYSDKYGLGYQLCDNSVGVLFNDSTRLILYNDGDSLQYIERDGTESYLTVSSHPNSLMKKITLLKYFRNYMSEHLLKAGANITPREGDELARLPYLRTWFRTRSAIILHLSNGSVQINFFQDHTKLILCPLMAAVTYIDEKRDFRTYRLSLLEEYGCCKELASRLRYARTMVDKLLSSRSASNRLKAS

Compound | inhibition [1] | inhibition [2] | inhibition [3] | inhibition [4] | inhibition [5] | inhibition [6] | inhibition [7] | inhibition [8] | inhibition [9] | inhibition [10] | inhibition [11] | inhibition [12] | inhibition [13] | inhibition [14] | inhibition [15] | inhibition [16] | inhibition [17] | inhibition [18] | inhibition [19] | inhibition [20]
COC(=O)Nc1nc2ccc(Oc3ccc(NC(=O)Nc4cc(C(F)(F)F)ccc4F)cc3)cc2s1 | -3.04% | 1.23% | 0.38% | 0.59% | 13.5% | 10.4% | 52.8% | 2.52% | 39.1% | 6.49% | 21.1% | 8.79% | 28.3% | -0.75% | 1.6% | 1.59% | 3.09% | -2.9% | -1.09% | 1.03%
CNC(=O)c1sc(-n2cnc3cc(OC)c(OC)cc32)cc1OCc1ccccc1C(F)(F)F | 9.14% | 4.65% | 17.8% | 4.81% | -2.47% | 3.76% | 6.76% | -2.22% | 7.07% | 2.51% | 18.9% | 5.55% | 14% | -3.71% | 1.09% | -4.16% | -0.01% | 2.15% | 2.12% | 0.38%
OCCCNc1nccc(-c2c(-c3ccc(F)cc3)nn3cc(C(F)(F)F)ccc23)n1 | 0.58% | 3.57% | 1.96% | 3.55% | 1.7% | -2.7% | 2.54% | 1.88% | 6.34% | 0.07% | 4.88% | 5.52% | 5.92% | 1.8% | 1.03% | 0.28% | 3.33% | 3.08% | 1.53% | 1.09%
O=C(Nc1n[nH]c2nnc(-c3cccnc3)cc12)C1CC1 | 1.12% | -0.87% | 2.11% | 1.85% | -1.95% | 0.27% | 3.35% | -1.71% | 5.46% | 1.64% | 4.86% | 0.81% | 2.83% | 0.22% | -1.27% | 3.48% | 1.82% | -0.87% | -1.01% | 0.11%
COc1cccc(-n2ncc3c(N/N=C/c4ccc(C(=O)NCCN(C)C)cc4)ncnc32)c1 | 1.36% | 1.5% | 2.1% | 3.48% | 76% | 12.1% | 53.5% | 6.78% | 37.8% | 48.6% | 84.5% | 23.1% | 68.8% | 3.78% | 4.69% | 0.94% | 1.97% | 5.09% | 1.31% | 2.07%
COc1cc(N2CCN(C(C)C)CC2)ccc1Nc1nc(Nc2cccc(F)c2C(=O)O)c2cc[nH]c2n1 | 4.56% | 6.28% | 29.6% | 62.3% | 12.6% | 2.54% | -0.47% | 2.82% | 2.24% | -0.12% | 0.99% | 4.6% | 9.23% | 65.7% | 89.8% | 82.6% | 95.5% | 22.1% | 82.3% | 1.35%
COc1ccccc1-c1cc(/C=C2\C(=O)Nc3ncc(Br)cc32)cc(Br)c1O | 3.53% | 4.19% | 9.04% | 12.7% | 4.73% | 1.8% | 4.28% | 3.88% | 7.16% | 5.35% | 26.3% | 7.67% | 12.5% | 0.89% | 2.09% | 3.72% | 6.87% | 2.46% | 1.02% | 1.08%
N#Cc1ccc2c(-c3ccnc(NC4CC4)n3)c(-c3ccc(F)cc3)nn2c1 | 4.02% | 2.66% | 0.98% | 2.64% | 4.7% | -1.37% | 4.18% | -2.75% | 4.65% | -0.41% | 0.92% | 1.95% | 1.1% | 1.58% | -2.63% | 0.02% | -1.67% | -0.15% | 0.6% | 0.02%
O=C(O[C@H]1CN[C@H](C#Cc2cc3ncnc(Nc4ccc5c(cnn5Cc5ccccc5)c4)c3s2)C1)N1CCOCC1 | -0.45% | -1.27% | 1.79% | 5.51% | 2.81% | 1.1% | 1.5% | -6.02% | 4.04% | 1.79% | 8.19% | -0.73% | 3.3% | -2.85% | -0.43% | 2.89% | 1.79% | -1.64% | -2.28% | -1.11%
